In PubChem BioAssay AID447 (National Center for Advancing Translational Sciences (NCATS), 2006):
Screen size: about 69,000 compounds; fewer than 10 were called active. About 100% were inconclusive and are not listed. No rule for the calls is given here. The list shows a part of the results.

molecular target: UDP-N-acetylglucosamine--peptide N-acetylglucosaminyltransferase 110 kDa subunit (Homo sapiens) (UniProt O15294); experiment: O-Glc NAc Transferase (sOGT); conditions: sOGT fluorescence polarization UDP-GlcNAc probe displacement
Source text: NIH Molecular Libraries Screening Centers Network [MLSCN]
NIH Chemical Genomics Center [NCGC]
Suzanne Walker [Harvard Medical School]
OGT is the sole enzyme that mediates the attachment of O-GlcNAc groups to serine and threonine residues in the nucleus and cytoplasm of eukaryotic cells, and no specific inhibitors are known. This type of glycosylation is involved in signal transduction and plays a key role in many essential cellular processes. High O-GlcNAc levels have been correlated to insulin resistance and type 2 diabetes. In addition to elucidating the role of O-GlcNAc in cellular processes, inhibitors of OGT might be useful in studying and perhaps treating type 2 diabetes. Since HTS-amenable direct assay for OGT activity is currently unavailable, a simpler substrate-displacement screen was performed. The signal measured is based on the change in fluorescence polarization of a fluorescein-labeled UDP-GlcNAc upon displacement from its complex with OGT. Recombinant truncated version of the enzyme, sOGT, as well as labeled probe, were made available by Suzanne Walker and Benjamin Gross, Harvard Medical School.
NCGC Assay Protocol Summary:
20 mM phosphate buffer, pH 8.0, 0.01% Tween-20, 500 uM THP (Tris (hydroxypropyl) phosphine).
50 nM/1.5 uM sOGT /100 uM UDP in columns 3 and 4 as negative control (full inhibition of binding, 0 % activity).
50 nM probe/1.5 uM sOGT in columns 1, 2, 5-48. Titration of UDP control (from 40 mM, then 1:2) pin-transferred to column 2. Column 1 is neutral (100% activity).
Three uL of reagents were dispensed to 1536-well Greiner black plates. Compounds and controls (20 nL) were transferred via Kalypsys PinTool. The plates were incubated for 15 min at room temperature, and then read on ViewLux (Perkin-Elmer) High-throughput CCD imager using fluorescein polarization filter set and 45 seconds exposure time. During dispense, reagent bottles were kept submerged into 4 deg C water bath and all liquid lines were covered with aluminum foil to minimize probe and protein degradation.
Keywords: NIH Roadmap, MLSCN, MLI, MLSMR, sOGT, qHTS, NCGC

UDP-N-acetylglucosamine--peptide N-acetylglucosaminyltransferase 110 kDa subunit (Homo sapiens), sequence (O15294 whole entry, looked up): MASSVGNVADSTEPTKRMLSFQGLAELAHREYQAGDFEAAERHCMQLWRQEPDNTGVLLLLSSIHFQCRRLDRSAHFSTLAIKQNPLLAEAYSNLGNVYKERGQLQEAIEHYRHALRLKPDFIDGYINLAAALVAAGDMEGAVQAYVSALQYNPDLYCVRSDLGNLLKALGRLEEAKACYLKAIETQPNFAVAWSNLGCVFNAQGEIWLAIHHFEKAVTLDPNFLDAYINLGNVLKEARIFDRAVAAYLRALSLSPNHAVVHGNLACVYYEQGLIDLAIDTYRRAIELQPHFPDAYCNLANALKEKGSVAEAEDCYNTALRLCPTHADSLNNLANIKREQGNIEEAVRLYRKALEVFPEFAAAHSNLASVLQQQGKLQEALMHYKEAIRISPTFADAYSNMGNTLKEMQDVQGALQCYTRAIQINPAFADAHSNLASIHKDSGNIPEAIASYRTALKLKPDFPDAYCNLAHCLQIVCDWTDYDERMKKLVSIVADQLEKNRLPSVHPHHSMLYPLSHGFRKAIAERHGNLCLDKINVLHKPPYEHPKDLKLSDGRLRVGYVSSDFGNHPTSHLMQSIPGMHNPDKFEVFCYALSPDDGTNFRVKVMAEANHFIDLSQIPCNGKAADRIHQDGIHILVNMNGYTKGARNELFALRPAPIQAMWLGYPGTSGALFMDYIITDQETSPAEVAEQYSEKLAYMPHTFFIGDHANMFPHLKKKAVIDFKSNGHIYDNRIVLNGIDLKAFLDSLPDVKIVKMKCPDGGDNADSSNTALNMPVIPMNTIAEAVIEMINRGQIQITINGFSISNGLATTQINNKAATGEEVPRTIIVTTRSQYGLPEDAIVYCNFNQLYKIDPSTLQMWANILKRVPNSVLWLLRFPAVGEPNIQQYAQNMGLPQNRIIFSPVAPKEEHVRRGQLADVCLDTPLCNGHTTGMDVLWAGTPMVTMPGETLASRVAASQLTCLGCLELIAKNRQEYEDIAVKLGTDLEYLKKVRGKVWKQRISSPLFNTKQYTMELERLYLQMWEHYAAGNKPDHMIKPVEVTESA

Potency, active:
CCCn1c(=O)c(C)cn2nc(N)nc12 31.1 µM, Cc1cc(-c2ccc(N=Nc3ccc4c(S(=O)(=O)O)cc(S(=O)(=O)O)c(N)c4c3O)c(C)c2)ccc1N=Nc1ccc2c(S(=O)(=O)O)cc(S(=O)(=O)O)c(N)c2c1O 43.7 µM, CCCCCCCCCCCCC/C=C\[C@@H](O)[C@H](CO)NC(C)=O 25.2 µM, Nc1c(S(=O)(=O)O)cc(Nc2ccc(Nc3nc(Cl)nc(Nc4ccc(S(=O)(=O)O)cc4)n3)c(S(=O)(=O)O)c2)c2c1C(=O)c1ccccc1C2=O 22.3 µM, O=C(O)C1=CC(=C(c2ccc(O)c(C(=O)O)c2)c2ccc(O)c(C(=O)O)c2)C=CC1=O 21.8 µM
